# Bioassay records deposited in PubChem by Broad Institute.
# NSD2 inh: inhibitors of human histone methyltransferase NSD2. AID 743445. actives 0.54% (n = 310,000). O96028. inhibition, % at 12.5 µM. NSD2 peptide methylation, AlphaScreen, 120 min; in the data active means inhibition above about 50%
# F508del corr: correctors of CFTR F508del function in bronchial epithelial cells. activity (quench increase), % at 7.58 µM. actives 0.36% (n = 350,000). CFBE cells, YFP halide quenching; stimulated with forskolin plus potentiator P3; % fluorescence drop versus neutral controls;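 active means mean added fluorescence quench of at least 8% versus neutral control, with both replicates also reaching 8%; inconclusive means only one of the mean or replicate conditions met; inactive means mean below 8% and not both replicates reaching 8%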;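 further: cells transiently co-express mutant CFTR-F508del with the halide-sensitive YFP; corrector assay measuring rescue of mutant channel to the surface after 24 h compound exposure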
# CASP6 VEID inh: inhibitors of human caspase-6; actives 0.53% (n = 350,000); inhibition, % at 12.5 µM; purified caspase-6, Z-VEID-R110 cleavage fluorescence; P55212;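 active means mean inhibition across replicates at least about 35%, with every replicate also reaching that limit, limit read from the data; inconclusive means only one of the two criteria met; inactive means neither criterion met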
# Target sequence (P55212 24-179 limits assumed): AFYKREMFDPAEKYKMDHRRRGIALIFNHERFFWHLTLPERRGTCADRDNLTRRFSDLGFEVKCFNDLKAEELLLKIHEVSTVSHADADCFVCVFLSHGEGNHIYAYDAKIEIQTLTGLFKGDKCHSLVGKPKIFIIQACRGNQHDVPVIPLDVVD
# Target sequence (P55212 194-293 limits assumed): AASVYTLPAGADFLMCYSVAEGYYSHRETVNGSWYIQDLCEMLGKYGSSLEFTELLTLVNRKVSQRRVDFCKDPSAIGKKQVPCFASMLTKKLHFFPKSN
# PglD inh: inhibitors of Campylobacter jejuni PglD acetyltransferase | inhibition, % at 12.5 µM | AID 602405 | actives 0.098% (n = 360,000) | purified PglD enzyme, DTNB colorimetric CoA detection; in the data active means inhibition above about 16%, passing the limit was not always enough; inconclusive means no clear call, values can overlap the other calls
# Env fusion inh: HIV envelope-mediated fusion inhibition; AID 651610; HeLa-JRFL Env/CEM21 cell fusion, luciferase; inhibition, % at 12.3 µM; actives 1.1% (n = 360,000);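 active means mean replicate inhibition score of at least 50 and every replicate individually at or above 50; inconclusive means only one of the two criteria met; inactive means mean below 50 and not all replicates reaching 50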
# ALR H2O2 inh: blocks human ALR sulfhydryl oxidase activity. P55789. purified ALR, DTT oxidation, H2O2 HRP-luminol luminescence. inhibition, % (no concentration beside the values). actives 3.8% (n = 290,000). AID 485317;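 active means mean replicate inhibition above about 79%, with every replicate also reaching it, limit read from the data; inconclusive means only one of the two criteria met; inactive means mean below limit and not every replicate reaching it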
# Target sequence (P55789 whole entry, looked up): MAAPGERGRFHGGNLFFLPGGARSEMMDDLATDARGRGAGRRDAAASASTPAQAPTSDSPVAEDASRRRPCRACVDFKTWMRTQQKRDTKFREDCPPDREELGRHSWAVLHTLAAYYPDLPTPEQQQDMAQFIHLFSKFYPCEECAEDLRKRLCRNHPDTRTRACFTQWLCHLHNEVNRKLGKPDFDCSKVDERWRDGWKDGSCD
# Hits are given with their value; i = inactive; ? = inconclusive; nt = not tested or not shown; [ ] = another dose, or the depositor's remark. Shown are actives, neighbours in structure and some others; about 4.1% of the full set was active somewhere.
SMILES,NSD2 inh,F508del corr,CASP6 VEID inh,PglD inh,Env fusion inh,ALR H2O2 inh
COc1ccc(-c2nc(CS(=O)CC(=O)NCc3ccc4c(c3)OCO4)c(C)o2)cc1 (stereo unspecified),nt,i,i,i,i,99
Nc1nnc(SCC(=O)N2CCN(c3ccccc3)CC2)s1,i,nt,nt,nt,i,98.8
Cc1nc2ccccc2cc1OCc1ccc(Cl)cc1,i,nt,nt,i,i,i
C[C@H](CO)N1C[C@H](C)[C@H](CN(C)C(=O)Nc2ccccc2)Oc2c(NS(C)(=O)=O)cccc2C1=O,nt,i,i,i,nt,nt
COc1ccc(-c2cc(=O)n(-c3nc4ccccc4[nH]3)[nH]2)cc1,i,nt,nt,i,66.1,i
O=C(Nc1ccc(N2CCCCC2)cc1)c1cccnc1,i,nt,nt,i,nt,97.6
COc1ccc(/C=C/C(=O)NC(=S)NNC(=O)c2c(-c3ccccc3)noc2C)cc1,i,nt,nt,i,91,i
COc1ccc2c3c([nH]c2c1)[C@H](CO)N(C(=O)C1CCCC1)CC31CN(Cc2cccc(F)c2)C1,nt,i,nt,nt,nt,nt
CO[C@H]1CN(C)C(=O)c2ccc(NC(=O)Nc3ccccc3)cc2OC[C@H](C)N(C(=O)Nc2c(C)noc2C)C[C@H]1C,nt,i,i,i,nt,nt
O=C(Nc1cc(Cl)cc(Cl)c1)C(c1ccccc1)N1CCCCC1 (stereo unspecified),i,nt,nt,nt,75.1,i
CCOC(=O)c1ccccc1NC(=O)Cn1c(=O)n(Cc2ccccc2)c(=O)c2c(C)c(C)sc21,i,nt,nt,nt,58.4,i
Cc1cccc(C)c1NC(=O)c1cc(S(=O)(=O)N2CCC3(CC2)OCCO3)ccc1F,i,i,65.3,i,i,nt
O=C(Nc1cccc(NC(=O)c2ccco2)c1)c1cccc(Br)c1,nt,i,i,i,i,nt
CO[C@@H]1CN(C)C(=O)c2ccc(NC(=O)NC(C)C)cc2OC[C@@H](C)N(CC2CC2)C[C@H]1C,nt,i,i,i,i,nt
CCS(=O)(=O)c1ccc2oc(Nc3cccc(OC)c3)nc2c1,i,i,i,i,i,97
O=C(C[C@H]1CC[C@@H]2[C@H](COC[C@H](O)CN2Cc2cc(F)ccc2F)O1)NCc1ccc(Cl)cc1,nt,i,i,i,i,nt
COc1ccc(S(=O)(=O)Nc2cccc3c2O[C@H](CN(C)S(=O)(=O)c2ccc(Cl)cc2)[C@H](C)CN([C@@H](C)CO)C3=O)cc1,nt,i,i,i,i,nt
CC(C)C#Cc1ccc2c(c1)O[C@@H](CN(C)C(=O)C1CCCCC1)[C@@H](C)CN([C@@H](C)CO)S2(=O)=O,nt,i,nt,nt,i,nt
COc1ccc(N2CCN(C3CC(=O)N(Cc4ccccc4)C3=O)CC2)cc1 (stereo unspecified),i,i,i,i,i,92
C[C@H](CO)N1C[C@H](C)[C@@H](CN(C)Cc2ccc3c(c2)OCO3)Oc2ccc(NC(=O)Nc3ccc(C(F)(F)F)cc3)cc2CC1=O,nt,i,i,i,i,nt
CC(C)(CO)N=Cc1c(O)[nH]c2ccccc12,i,nt,nt,i,nt,99.8
Cc1ccccc1S(=O)(=O)N1CC[C@@H]2[C@H]1c1cc(Br)ccc1N(C)[C@H]2CO,nt,i,nt,i,nt,nt
COc1cccc(C(=O)c2c[nH]c(C(=O)NCCCN3CCOCC3)c2)c1,i,15,i,nt,i,nt
Cc1oc(-c2cccs2)nc1CN1CCN(CCC(C)C)C(CCO)C1 (stereo unspecified),i,nt,i,nt,i,i
Cc1ccc(NC(=S)NNC(=O)c2c(Cl)c(C)nn2C)cc1,i,nt,nt,i,i,87
SMILES,NSD2 inh,F508del corr,CASP6 VEID inh,PglD inh,Env fusion inh,ALR H2O2 inh
CO[C@H]1CN(C)C(=O)c2ccc(NC(=O)C3CCOCC3)cc2OC[C@@H](C)N(CC2CC2)C[C@H]1C,nt,i,i,i,nt,nt
Cc1ccc(S(=O)(=O)N[C@H](C(=O)OCC(=O)NC(=O)C2CCCCC2)C(C)C)cc1,i,12,i,i,i,i
COc1ccc(CSCC(=O)Nc2ccccc2)cc1[N+](=O)[O-],i,i,i,i,i,99
NCCCCCc1nnc(SCc2cccc(Cl)c2)o1,i,nt,nt,i,i,i
CCCc1cc(SCC(=O)Nc2c(C)n(C)n(-c3ccccc3)c2=O)n2c(nc3ccccc32)c1C#N,i,nt,nt,nt,i,98.1
COc1ccc(-c2nnc(SCc3nnc(-c4ccc(Cl)cc4)o3)n2-c2ccccc2)cc1,i,nt,nt,i,65.1,nt
O=C(c1cc(C2CC2)on1)N1CCN(c2ccccc2)CC1,nt,i,i,i,nt,86
COc1cc(-c2nc3ccc(C)cn3c2Nc2ccc3c(c2)OCCO3)ccc1O,i,i,i,i,nt,91
O=C(O)c1ccc(Cn2cc(/C=C\[N+](=O)[O-])c3ccccc32)o1,i,i,38,i,i,i
Cn1c(=O)c2c(nc(N3CCCC3)n2CC(O)CO)n(C)c1=O (stereo unspecified),i,nt,nt,i,i,i
COc1cccc(-c2nc(CS(=O)CC(=O)NCc3ccc4c(c3)OCO4)c(C)o2)c1 (stereo unspecified),nt,i,i,i,nt,99
C[C@@H]1CN([C@@H](C)CO)C(=O)c2cc(NC(=O)Nc3ccc4c(c3)OCO4)ccc2O[C@@H](C)CCCCO[C@H]1CN(C)Cc1ccncc1,nt,i,i,i,i,nt
O=C1CSC(c2ccccc2[N+](=O)[O-])N1c1cccc(F)c1 (stereo unspecified),i,i,i,i,i,99
Cc1cc(C)nc(NN=CC2=C(N3CCOCC3)/C(=C/c3ccc(Cl)cc3)CC2)n1,i,i,i,nt,i,nt
C[C@@H]1CN([C@@H](C)CO)C(=O)c2cc(NC(=O)C3CC3)ccc2O[C@@H]1CN(C)Cc1ccncc1,nt,i,i,i,i,nt
C/C(CC(=O)Nc1cc(C)ccn1)=N\NC(=O)c1cccc(C)c1O,i,i,53.2,i,i,i
CCOC(=O)c1nnc(-c2cccs2)nc1Oc1ccc(Cl)cc1,i,nt,nt,i,i,92
O=C(CN1C(=O)NC2(CCOc3ccccc32)C1=O)c1ccc(Cl)cc1 (stereo unspecified),i,i,77.6,i,i,i
Cc1cc(C)c(C(=O)NC2CC(C)(C)Cc3c2cnn3-c2ccccc2)o1 (stereo unspecified),i,i,i,i,i,87
O=C(Cn1cc(C(=O)c2cccs2)c2ccccc21)NCC1CCCO1 (stereo unspecified),nt,nt,nt,i,i,i
C[C@@H]1CCCCO[C@@H](CN(C)C(=O)Nc2cccc3ccccc23)[C@H](C)CN([C@H](C)CO)C(=O)c2cc(NC(=O)Cc3ccccc3)ccc2O1,nt,i,i,i,i,nt
COc1ccc(NC(=O)N(C)C[C@H]2OCCCC[C@@H](C)Oc3ccc(NC(=O)Nc4ccc5c(c4)OCO5)cc3C(=O)N([C@@H](C)CO)C[C@H]2C)cc1,nt,i,i,i,i,nt
C[C@@H]1CN(C(=O)OC(C)(C)C)CCN1c1ccc(N2CC[C@H](O)C2)c(C#N)c1,nt,i,i,nt,i,nt
Cc1ccc(CNC(=O)CS(=O)Cc2nc(-c3cccs3)oc2C)cc1 (stereo unspecified),nt,i,i,i,i,99
O=C(NC[C@H]1CC[C@@H]2[C@@H](CN2S(=O)(=O)c2ccccc2[N+](=O)[O-])O1)C1CCCC1,nt,i,i,nt,nt,nt
CCN1CCN(C(=O)c2ccc3c(Cl)c4c(nc3c2)CCCC4)CC1,i,i,i,i,i,97.9
